Experimental findings from PubChem BioAssay AID2284158 (EPA ToxCast) are described below.

The structures appear in SMILES notation. Calls of active or inactive are those of the source. Rule for the calls: active = hit-call score of the fitted dose curve at least 0.9, where 1 is the maximum; inconclusive = response in the unintended direction; inactive = score below 0.9.

Sequence of D(1A) dopamine receptor (Homo sapiens) (P21728 whole entry, looked up): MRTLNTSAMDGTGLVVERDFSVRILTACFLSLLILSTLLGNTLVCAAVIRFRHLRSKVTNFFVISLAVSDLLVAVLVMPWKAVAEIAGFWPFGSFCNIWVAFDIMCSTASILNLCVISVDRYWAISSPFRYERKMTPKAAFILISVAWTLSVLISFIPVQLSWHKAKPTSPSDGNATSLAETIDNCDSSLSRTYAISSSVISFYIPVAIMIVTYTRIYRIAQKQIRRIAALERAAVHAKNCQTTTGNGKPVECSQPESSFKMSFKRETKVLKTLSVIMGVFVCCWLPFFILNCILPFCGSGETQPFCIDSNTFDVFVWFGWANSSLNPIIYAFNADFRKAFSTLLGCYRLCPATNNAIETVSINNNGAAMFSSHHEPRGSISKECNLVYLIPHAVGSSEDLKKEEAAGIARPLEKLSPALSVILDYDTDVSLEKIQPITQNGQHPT

This assay has as its target D(1A) dopamine receptor (Homo sapiens) (UniProt P21728). Put plainly: ERF_FR_GPCR_hDRD1: Eurofins (ERF) G Protein-Coupled Receptor (GPCR) Radioligand Binding LeadHunter Assay for human Dopamine Receptor D1 Antagonism, conducted at France lab site. The method, then: ERF_FR_GPCR_hDRD1 is a biochemical, single-readout assay that uses extracted gene-proteins in a cell-free assay. Measurements were taken 1 hour after chemical dosing in a 96-well plate. See D1 Human Dopamine GPCR Binding (Antagonist Radioligand) Assay, Cerep.ERF_FR_GPCR_hDRD1 is an assay component calculated from the ERF_FR_GPCR_hDRD1 assay. It is designed to measure radioligand binding using a type of binding reporter as detected by scintillation counting with radiometry technology.Data from the assay component ERF_FR_GPCR_hDRD1 was analyzed at the assay endpoint, ERF_FR_GPCR_hDRD1, in the positive analysis fitting direction relative to DMSO as the negative control and baseline of activity. Using a type of binding reporter, loss-of-signal activity can be used to understand changes in binding as they relate to gene DRD1. To generalize the intended target to other relatable targets, this assay endpoint is annotated to the gpcr intended target family, where the subfamily is dopamine.
Human cells are incubated for 60 minutes at room temprature with [3H]SCH 23390 ligand (0.3 nM) and SCH 23390 as control inhibitor.Test Sample Requirements: Minimum for 1) Screen: 60 ul of 10 mM stock -OR- 1 mg (pre-weighed) for 10 uM final testing. 2) Dose Response: 90 ul of 10 mM stock -OR- 1 mg (pre-weighed) for a top concentration at 10 uM.
Turning to `COc1cc(CCC(=O)CC(=O)CCc2ccc(O)c(OC)c2)ccc1O`, the call was inactive.
Take `COc1cc(/C=C/C(=O)CC(=O)/C=C/c2ccc(O)c(OC)c2)ccc1O`: the AC50 was 2040 nM (active).
For the compound `O=C(/C=C/c1ccc(O)cc1)CC(=O)/C=C/c1ccc(O)cc1`, the AC50 is 1070 nM (active).
